Calls of active or inactive are those of the source. Unless noted, the rule behind the calls is not given here.
How the values were obtained:
[1] = compounds binding Alexa647 anti-His antibody – biochemical, small-molecule microarray, 635 nm fluorescence, artefact control for SMM control protein annotation, primary screen (AID 1128); conditions: higher = more signal;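 note: score merges feature fluorescence with signal-to-noise for each printed compound spot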
[2] = system: Human papillomavirus type 1a E7 protein (residues 1-88); experiment: HPV1a E7 small-molecule binders, primary screen, biochemical, small-molecule microarray, residues 1-88, 635 nm (AID 1129); conditions: small-molecule microarray binding, fluorescence 635 nm; higher = more signal
[3] = target: Focal adhesion kinase 1 (Homo sapiens) (UniProt Q05397); experiment: PTK2 protein binding on printed compound slides – biochemical, small-molecule microarray, 635/667 nm fluorescence, BSA, DTT, primary screen (AID 1130); conditions: 635 nm fluorescence, higher = more signal;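 note: composite of spot emission at 667 nm and signal to noise over triplicate slides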
[4] = system: Fibrinogen (Alexa647-labelled); experiment: Alexa647-fibrinogen binding to printed small molecules – biochemical, small-molecule microarray, 635/667 nm fluorescence, artefact control for SMM control-protein annotation, profiling panel (AID 1131); conditions: fibrinogen-A647 binding fluorescence, higher = more signal;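 note: z-score merges 667 nm fluorescence with per-spot signal-to-noise over triplicate slides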
[5] = target: Follistatin (Homo sapiens) (UniProt P19883); experiment: FST protein binding to printed compounds – biochemical, small-molecule microarray, 635/667 nm fluorescence, primary screen (AID 1132); conditions: 635 nm fluorescence, higher = more signal
[6] = target: Fibroblast growth factor 2 (Homo sapiens) (UniProt P09038); experiment: basic fibroblast growth factor binding to printed compounds – biochemical, small-molecule microarray, 635/667 nm fluorescence, primary screen (AID 1133); conditions: FGF2, fluorescence 635/667, higher = more signal
[7] = JC-1 mitochondrial potential readout, lung cancer cells – cell-based, A549, JC-1 fluorescence, basal, 24 h, 100 nL, profiling panel (AID 1138); conditions: higher = more signal;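 note: A549 lung adenocarcinoma cells under basal conditions with no added stimulus; test concentration not given here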
Lefty1 = Lefty1 protein binding to printed compounds – biochemical, small-molecule microarray, 635/667 nm fluorescence, primary screen (AID 1139); conditions: fluorescence 635/667, higher = more signal
[8] = system: wheat germ agglutinin (Triticum aestivum), Alexa647-labelled; experiment: Alexa647-WGA lectin binding to printed small molecules – biochemical, small-molecule microarray, 635/667 nm fluorescence, artefact control for SMM control-protein annotation, profiling panel (AID 1140); conditions: WGA-A647 binding, 635 nm fluorescence, higher = more signal;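 note: score merges 667 nm feature emission with signal to noise over triplicate slides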
[9] = target: Luciferin 4-monooxygenase (Photinus pyralis) (UniProt P08659); experiment: inhibition of purified Photinus pyralis luciferase – biochemical, luminescence, purified enzyme, 2006 set, primary screen (AID 1141); conditions: purified firefly luciferase, SteadyGlo luminescence, 30 min; higher = more signal, called active from +8 up or from −8 down;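 note: cell-free assay with purified firefly luciferase at 100 ng per well in PBS; test concentration not given here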
[10] = system: Wnt5a (protein binding on small-molecule microarray); experiment: small molecules binding Wnt5a protein – biophysical, small-molecule microarray, 635/667 nm fluorescence, primary screen (AID 1142); conditions: 635 nm fluorescence, higher = more signal;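 note: fluorescence read at 667 nm with signal to noise per printed feature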
[11] = ATP-based viability of Huh7 replicon cells – cell-based, CellTiter-Glo luminescence, basal, 48 h, cytotoxicity control for HCV replication inhibitor project, primary screen (AID 1143); conditions: higher = more signal, called active from +8 up or from −8 down;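 note: Huh7 hepatoma cells carrying a hepatitis C replication reporter with no stimulus; test concentration not given here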
[12] = Pseudomonas biofilm growth suppression – PAO1 strain, BacTiter-Glo luminescence, LB-PBS, primary screen (AID 1144); conditions: P. aeruginosa PAO1 biofilm, 12 h, higher = more signal
[13] = basal CRE-LacZ reporter activity in PC12 – cell-based, unstimulated, primary screen (AID 1145); conditions: no forskolin, luminescence, 4.5 h, higher = more signal, called active from +8 up or from −8 down
[14] = forskolin-driven CRE-LacZ activity in PC12 – cell-based, CRE-LacZ reporter, forskolin-stimulated, primary screen (AID 1146); conditions: luminescence, 4.5 h, higher = more signal, called active from +8 up or from −8 down;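 note: PC12 cells with 6xCRE LacZ reporter stimulated by forskolin 10 µM; beta-galactosidase reporter signal reflecting CREB driven transcription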
[15] = target: Streptavidin (Streptomyces avidinii) (UniProt P22629); experiment: compounds binding control protein streptavidin – biophysical, small-molecule microarray, 635/667 nm fluorescence, artefact control for SMM compound annotation, primary screen (AID 1147); conditions: higher = more signal;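 note: signal reflects streptavidin binding to arrayed compounds as a control protein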
[16] = probe aInhba binding on compound microarray – biochemical, small-molecule microarray, 635/667 nm fluorescence, primary screen (AID 1148); conditions: higher = more signal;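 note: score merges 667nm spot fluorescence with signal-to-noise for antibody binding to printed compounds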
Torsin-1A (Homo sapiens) [17] = target: Torsin-1A (Homo sapiens) (UniProt O14656); experiment: TOR1A wild-type binding on microarray – cell lysate, small-molecule microarray, lysate, 635/667 nm, primary screen (AID 1149); conditions: COS7 hTOR1A-WT lysate, 635 nm fluorescence, higher = more signal
Torsin-1A (Homo sapiens) [18] = target: Torsin-1A (Homo sapiens) (UniProt O14656); experiment: torsin A mutant lysate binding on microarrays – cell lysate, small-molecule microarray, COS7 lysate, 635/667 nm fluorescence, primary screen (AID 1150); conditions: COS7 hTOR1A mutant lysate, 635 nm fluorescence, higher = more signal;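 note: score pools 667 nm emission and signal to noise measuring lysate protein binding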
[19] = system: Sonic hedgehog protein (Shh); experiment: Sonic hedgehog microarray binding compounds – biochemical, small-molecule microarray, 635/667 nm fluorescence, primary screen (AID 1151); conditions: 635 nm fluorescence, higher = more signal;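 note: Shh protein binding to compounds spotted on small-molecule microarray slides; score combines spot fluorescence intensity with signal-to-noise across triplicate slides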

Torsin-1A (Homo sapiens), sequence (O14656 whole entry, looked up): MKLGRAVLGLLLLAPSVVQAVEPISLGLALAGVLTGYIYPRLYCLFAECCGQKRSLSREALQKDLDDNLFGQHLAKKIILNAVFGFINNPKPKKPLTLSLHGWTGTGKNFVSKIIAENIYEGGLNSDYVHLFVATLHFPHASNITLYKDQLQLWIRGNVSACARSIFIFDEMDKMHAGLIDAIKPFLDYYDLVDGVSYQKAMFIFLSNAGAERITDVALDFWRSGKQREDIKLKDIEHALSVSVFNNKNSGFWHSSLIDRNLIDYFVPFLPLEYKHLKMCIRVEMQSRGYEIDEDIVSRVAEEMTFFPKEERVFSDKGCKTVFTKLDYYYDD
Luciferin 4-monooxygenase (Photinus pyralis), sequence (P08659 whole entry, looked up): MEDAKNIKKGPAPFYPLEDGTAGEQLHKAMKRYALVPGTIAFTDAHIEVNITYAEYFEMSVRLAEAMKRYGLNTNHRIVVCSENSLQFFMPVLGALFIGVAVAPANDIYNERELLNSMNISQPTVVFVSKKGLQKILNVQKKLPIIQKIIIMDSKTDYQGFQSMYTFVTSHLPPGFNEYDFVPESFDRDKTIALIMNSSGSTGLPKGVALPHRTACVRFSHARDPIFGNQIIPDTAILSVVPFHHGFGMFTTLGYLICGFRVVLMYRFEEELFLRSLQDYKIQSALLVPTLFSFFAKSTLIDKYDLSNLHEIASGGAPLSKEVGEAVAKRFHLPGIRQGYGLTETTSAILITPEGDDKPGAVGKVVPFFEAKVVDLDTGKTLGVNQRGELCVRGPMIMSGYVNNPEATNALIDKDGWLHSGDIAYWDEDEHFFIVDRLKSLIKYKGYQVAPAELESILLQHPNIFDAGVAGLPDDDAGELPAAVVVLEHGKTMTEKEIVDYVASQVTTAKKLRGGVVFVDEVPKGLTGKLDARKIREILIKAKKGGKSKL
Streptavidin (Streptomyces avidinii), sequence (P22629 whole entry, looked up): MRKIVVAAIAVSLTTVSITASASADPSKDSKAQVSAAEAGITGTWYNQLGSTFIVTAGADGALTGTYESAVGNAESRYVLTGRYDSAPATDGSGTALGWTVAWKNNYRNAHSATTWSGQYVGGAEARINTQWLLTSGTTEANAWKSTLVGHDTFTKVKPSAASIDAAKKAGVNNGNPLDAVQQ
Fibroblast growth factor 2 (Homo sapiens), sequence (P09038 whole entry, looked up): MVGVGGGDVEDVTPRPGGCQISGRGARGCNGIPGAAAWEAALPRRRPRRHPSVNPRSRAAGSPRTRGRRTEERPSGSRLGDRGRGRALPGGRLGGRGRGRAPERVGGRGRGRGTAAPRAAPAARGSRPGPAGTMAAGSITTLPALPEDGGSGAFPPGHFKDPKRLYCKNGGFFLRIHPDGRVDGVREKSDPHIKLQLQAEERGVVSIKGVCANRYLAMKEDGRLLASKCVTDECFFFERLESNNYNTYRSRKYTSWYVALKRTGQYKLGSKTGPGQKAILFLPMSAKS
Focal adhesion kinase 1 (Homo sapiens), sequence (Q05397 whole entry, looked up): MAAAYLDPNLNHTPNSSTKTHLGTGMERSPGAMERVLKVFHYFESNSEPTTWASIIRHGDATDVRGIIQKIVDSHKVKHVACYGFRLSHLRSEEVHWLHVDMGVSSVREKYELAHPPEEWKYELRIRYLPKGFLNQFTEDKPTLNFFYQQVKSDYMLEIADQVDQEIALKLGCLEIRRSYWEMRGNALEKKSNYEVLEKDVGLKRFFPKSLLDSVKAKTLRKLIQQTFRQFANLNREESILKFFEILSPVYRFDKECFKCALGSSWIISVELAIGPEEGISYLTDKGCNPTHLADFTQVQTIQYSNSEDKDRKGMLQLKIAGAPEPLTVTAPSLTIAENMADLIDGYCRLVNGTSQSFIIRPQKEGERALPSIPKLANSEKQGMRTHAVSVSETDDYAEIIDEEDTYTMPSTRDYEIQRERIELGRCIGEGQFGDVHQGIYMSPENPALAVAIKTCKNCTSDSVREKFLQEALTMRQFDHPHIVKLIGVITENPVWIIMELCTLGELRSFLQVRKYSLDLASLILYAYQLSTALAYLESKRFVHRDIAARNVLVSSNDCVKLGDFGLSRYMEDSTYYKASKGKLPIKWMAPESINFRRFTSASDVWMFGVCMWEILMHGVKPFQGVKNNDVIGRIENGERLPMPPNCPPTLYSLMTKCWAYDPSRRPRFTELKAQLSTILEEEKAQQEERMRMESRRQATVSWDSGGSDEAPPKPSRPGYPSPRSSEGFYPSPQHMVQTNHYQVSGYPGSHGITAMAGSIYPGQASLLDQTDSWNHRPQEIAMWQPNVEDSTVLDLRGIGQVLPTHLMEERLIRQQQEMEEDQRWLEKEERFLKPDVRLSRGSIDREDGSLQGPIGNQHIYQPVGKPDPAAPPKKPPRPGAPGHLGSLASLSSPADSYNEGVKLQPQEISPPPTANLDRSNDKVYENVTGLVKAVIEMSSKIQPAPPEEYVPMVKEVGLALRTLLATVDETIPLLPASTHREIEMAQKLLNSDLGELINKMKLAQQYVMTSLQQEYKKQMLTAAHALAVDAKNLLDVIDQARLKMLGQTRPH
Follistatin (Homo sapiens), sequence (P19883 whole entry, looked up): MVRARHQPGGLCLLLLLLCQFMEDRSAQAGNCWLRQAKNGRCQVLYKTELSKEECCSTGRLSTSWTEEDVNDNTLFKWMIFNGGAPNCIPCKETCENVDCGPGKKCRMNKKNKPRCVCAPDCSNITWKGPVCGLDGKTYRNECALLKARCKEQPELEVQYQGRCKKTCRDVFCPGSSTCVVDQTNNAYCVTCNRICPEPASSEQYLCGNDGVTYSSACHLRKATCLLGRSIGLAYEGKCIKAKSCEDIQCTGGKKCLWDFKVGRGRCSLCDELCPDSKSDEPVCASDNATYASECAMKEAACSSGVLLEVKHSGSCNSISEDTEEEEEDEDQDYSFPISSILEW

Compound	composite z-score [1]	composite z-score [2]	composite z-score [3]	composite z-score [4]	composite z-score [5]	composite z-score [6]	z-score [7]	composite z-score (Lefty1)	composite z-score [8]	z-score [9]	composite z-score [10]	z-score [11]	z-score [12]	z-score [13]	z-score [14]	composite z-score [15]	composite z-score [16]	composite z-score (Torsin-1A (Homo sapiens) [17])	composite z-score (Torsin-1A (Homo sapiens) [18])	composite z-score [19]
CCOC(=O)C1=C(C(=O)OCC)N(S(=O)(=O)CC[Si](C)(C)C)[C@H](c2ccccc2)CC1	0.171	1.17	-0.069	0.837	0.761	-0.0502	2.54	0.566	1.1	1.01 (inactive)	0.263	-4.45 (inactive)	0.338 (inactive)	0.229 (inactive)	0.207 (inactive)	0.955	0.131	0.454	0.476	-0.424
COCCOC(=O)N1C(=O)[C@@]2(c3cc(C#CC4(O)CCCCCC4)ccc31)[C@H](c1ccc(OCCO)cc1)N1[C@H](c3ccccc3)[C@H](c3ccccc3)OC(=O)[C@H]1[C@@H]2C(N)=O	1.43	1.15	0.528	0.892	1.38	1.55	-1.27	1.38	0.613	-0.608 (inactive)	0.437	-4.15 (inactive)	0.323 (inactive)	0.468 (inactive)	0.595 (inactive)	0.213	0.0804	0.974	0.861	1.33
CCCCN1CC=CC23O[C@@H]4C=CCOC(=O)[C@@H]4[C@H]2C(=O)N(C(CO)C(C)C)[C@@H]3C1=O (stereo not given in full)	-1.13	-0.663	-0.813	-0.328	0.389	0.126	0.406	-0.12	-0.708	-0.606 (inactive)	-0.0661	0.233 (inactive)	0.946 (inactive)	0.463 (inactive)	0.547 (inactive)	-0.507	-0.34	-0.241	-0.436	0.605
CC(=O)c1ccc(C(O)C2C=CC3C(=O)NC(=O)C3N2Nc2ccc(Cl)cc2Cl)cc1 (stereo not given)	1.48	-0.106	-0.363	-0.131	0.504	-0.115	-0.76	-0.0596	0.564	0.284 (inactive)	0	0.102 (inactive)	-0.806 (inactive)	0.626 (inactive)	0.412 (inactive)	0.147	0.0565	0.027	0.0127	-0.257
COC(=O)C1=CC(CCCO)=CC(c2ccc(CN3CCCC3)cc2)N(Cc2sc3ccccc3c2Cl)C=C1C(=O)OC (stereo not given)	3.17	1.23	0.579	1.05	0.59	0.709	4.12	0.377	1.34	-2.8 (inactive)	1.25	-3.24 (inactive)	-0.782 (inactive)	0.209 (inactive)	-1.74 (inactive)	1.85	0.662	0.591	1.88	0.836
COCCOC(=O)N1C(=O)[C@@]2(c3cc(C#CCCO)ccc31)[C@H](C(=O)N1CCN(c3ncccn3)CC1)[C@H]1C(=O)O[C@H](c3ccccc3)[C@H](c3ccccc3)N1[C@@H]2c1ccc(O)cc1	2.17	1.22	1.19	0.928	0.577	0.088	1.35	0.413	0.613	-0.979 (inactive)	0.15	-1.79 (inactive)	-0.798 (inactive)	0.484 (inactive)	0.268 (inactive)	-0.269	-0.291	-0.144	0.522	1.11
CCCCC(O)C1C=CC2C(=O)N(C)C(=O)C2N1Nc1ccccc1 (stereo not given)	1.86	0.603	0.383	0.416	0.0471	-0.614	-0.771	-0.291	0.0187	0.16 (inactive)	0.0991	0.898 (inactive)	-0.556 (inactive)	-0.14 (inactive)	0.721 (inactive)	0.264	0.106	0.29	0.0531	-0.768
CCOC(=O)C1=CC[C@@H](c2ccccc2Cl)N(S(=O)(=O)c2ccc(C)cc2)[C@H]1c1cccc(OC)c1	0.413	1.05	0.1	0.737	0.176	0.0652	0.0495	-0.0177	0.54	0.658 (inactive)	0.142	-1.84 (inactive)	1.15 (inactive)	0.425 (inactive)	0.173 (inactive)	0.333	-0.0695	0.368	0.0635	-0.476
COc1ccc(C#Cc2ccc3c(c2)[C@]2(C(=O)N3)[C@H](C(=O)Nc3nc4ccccc4s3)[C@H]3C(=O)O[C@H](c4ccccc4)[C@H](c4ccccc4)N3[C@@H]2c2ccc(OCCO)cc2)cc1	1.11	0.98	0.266	0.731	1.38	0.83	-2.33	0.949	1.29	-3.53 (inactive)	0.505	-0.974 (inactive)	-0.953 (inactive)	-1.43 (inactive)	-0.545 (inactive)	1.57	0.153	0.504	0.887	1.06
C=CCNC(=O)[C@@H]1[C@H]2C(=O)O[C@H](c3ccccc3)[C@H](c3ccccc3)N2[C@H](c2ccc(O)cc2)[C@@]12C(=O)Nc1ccc(C#CC3(O)CCCCCC3)cc12	0.906	0.596	1.31	-1.37	0.726	0.749	-0.9	0.304	-0.321	0.27 (inactive)	0.179	-0.794 (inactive)	-0.817 (inactive)	-1.69 (inactive)	-0.361 (inactive)	-0.932	-0.128	0.16	0.781	1.11

Source: PubChem BioAssay
